# From publication PMC11024108
# Tests used:
# Experiment in all cases: cross-link between two proteins; cross-linking mass spectrometry
# [1] = biological target: Small ribosomal subunit protein eS4, X isoform (UniProt P62701)
# [2] = biological target: Small ribosomal subunit protein uS19 (UniProt P62841)
# [3] = biological target: Small ribosomal subunit protein uS4 (UniProt Q6ZWN5)
# Syntaxin-1B = Syntaxin-1B (UniProt P61264)
# Tubulin alpha-1C chain = Tubulin alpha-1C chain (UniProt Q9BQE3)
# Tubulin beta-2A chain = Tubulin beta-2A chain (UniProt Q7TMM9)
# [4] = biological target: Ubiquitin-like FUBI-ribosomal protein eS30 fusion protein (UniProt P62861)
# [5] = biological target: Ubiquitin-ribosomal protein eS31 fusion protein (UniProt P62979)
# [6] = biological target: cAMP-dependent protein kinase catalytic subunit beta (UniProt P68181)
# [7] = biological target: cAMP-dependent protein kinase type II-beta regulatory subunit (UniProt P31324)
# cAMP-dependent protein kinase type II-beta regulatory subunit, sequence (P31324 whole entry): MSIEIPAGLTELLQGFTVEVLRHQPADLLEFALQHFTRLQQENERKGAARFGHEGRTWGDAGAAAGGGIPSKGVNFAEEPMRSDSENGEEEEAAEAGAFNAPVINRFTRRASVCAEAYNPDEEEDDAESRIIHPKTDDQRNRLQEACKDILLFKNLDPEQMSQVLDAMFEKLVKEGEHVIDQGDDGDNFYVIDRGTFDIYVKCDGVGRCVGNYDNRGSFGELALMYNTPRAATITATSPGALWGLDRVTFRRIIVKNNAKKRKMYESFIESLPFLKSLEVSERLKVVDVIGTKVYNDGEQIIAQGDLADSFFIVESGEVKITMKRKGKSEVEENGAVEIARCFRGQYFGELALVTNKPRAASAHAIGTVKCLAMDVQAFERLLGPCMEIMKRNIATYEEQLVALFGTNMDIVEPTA
# cAMP-dependent protein kinase type II-alpha regulatory subunit, P12367, sequence (P12367 whole entry): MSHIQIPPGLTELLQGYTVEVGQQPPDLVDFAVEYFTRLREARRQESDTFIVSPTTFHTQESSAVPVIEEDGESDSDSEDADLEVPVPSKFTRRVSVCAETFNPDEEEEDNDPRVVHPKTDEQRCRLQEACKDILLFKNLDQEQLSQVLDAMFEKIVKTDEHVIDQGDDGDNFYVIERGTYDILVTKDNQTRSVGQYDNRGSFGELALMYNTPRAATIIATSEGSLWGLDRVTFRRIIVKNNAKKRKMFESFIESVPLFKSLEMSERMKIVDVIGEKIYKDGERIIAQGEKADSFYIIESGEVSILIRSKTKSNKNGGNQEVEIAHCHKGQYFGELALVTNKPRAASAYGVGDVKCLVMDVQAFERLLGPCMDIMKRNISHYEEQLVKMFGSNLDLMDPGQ
# Syntaxin-1B, sequence (P61264 whole entry): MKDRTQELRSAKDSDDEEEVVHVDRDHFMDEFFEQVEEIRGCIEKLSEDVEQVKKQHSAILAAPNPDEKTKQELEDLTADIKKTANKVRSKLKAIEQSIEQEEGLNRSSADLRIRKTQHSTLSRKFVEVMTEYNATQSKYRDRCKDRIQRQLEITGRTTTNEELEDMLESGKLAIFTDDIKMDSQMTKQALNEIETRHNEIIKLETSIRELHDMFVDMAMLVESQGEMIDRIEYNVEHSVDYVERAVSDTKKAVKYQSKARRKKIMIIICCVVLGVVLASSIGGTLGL
# Tubulin alpha-1A chain, P68369, sequence (P68369 whole entry): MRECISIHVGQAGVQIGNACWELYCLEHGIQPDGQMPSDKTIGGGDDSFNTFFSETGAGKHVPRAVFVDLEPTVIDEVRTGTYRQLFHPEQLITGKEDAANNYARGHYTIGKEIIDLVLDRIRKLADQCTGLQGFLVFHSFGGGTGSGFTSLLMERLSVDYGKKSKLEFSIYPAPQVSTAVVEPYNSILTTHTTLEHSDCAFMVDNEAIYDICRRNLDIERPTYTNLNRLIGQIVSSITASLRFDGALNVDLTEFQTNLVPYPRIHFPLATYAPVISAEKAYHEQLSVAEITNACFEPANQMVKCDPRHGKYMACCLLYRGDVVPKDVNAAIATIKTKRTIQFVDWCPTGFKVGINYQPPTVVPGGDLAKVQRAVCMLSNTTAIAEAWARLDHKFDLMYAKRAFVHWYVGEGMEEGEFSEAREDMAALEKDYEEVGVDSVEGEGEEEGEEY
# Tubulin beta-2A chain, sequence (Q7TMM9 whole entry, the tested form may be a part): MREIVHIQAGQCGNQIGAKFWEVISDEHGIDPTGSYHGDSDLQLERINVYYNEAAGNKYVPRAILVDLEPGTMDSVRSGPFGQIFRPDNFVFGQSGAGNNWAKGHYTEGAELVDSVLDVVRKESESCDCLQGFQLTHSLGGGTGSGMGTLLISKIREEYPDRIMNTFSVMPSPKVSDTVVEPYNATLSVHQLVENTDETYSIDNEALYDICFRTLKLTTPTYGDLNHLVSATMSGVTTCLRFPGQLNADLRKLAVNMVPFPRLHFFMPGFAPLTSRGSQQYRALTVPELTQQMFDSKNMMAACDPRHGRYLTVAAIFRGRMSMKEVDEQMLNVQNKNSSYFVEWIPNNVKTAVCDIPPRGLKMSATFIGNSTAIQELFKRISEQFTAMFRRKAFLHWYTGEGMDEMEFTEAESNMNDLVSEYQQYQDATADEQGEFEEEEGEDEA
# Syntaxin-1A, O35526, sequence (O35526 whole entry): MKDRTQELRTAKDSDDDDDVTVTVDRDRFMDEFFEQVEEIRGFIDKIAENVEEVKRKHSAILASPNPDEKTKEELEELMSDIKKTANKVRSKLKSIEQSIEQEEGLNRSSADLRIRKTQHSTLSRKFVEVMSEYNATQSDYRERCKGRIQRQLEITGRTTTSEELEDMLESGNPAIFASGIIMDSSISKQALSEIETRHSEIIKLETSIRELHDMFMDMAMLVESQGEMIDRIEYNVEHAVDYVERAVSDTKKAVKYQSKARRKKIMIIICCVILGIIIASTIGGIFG
substance,measurement,setting,value
"Small ribosomal subunit protein uS4, P46781",listed as a hit,[1],yes
"Small ribosomal subunit protein uS13, P62269",listed as a hit,[2],yes
"Small ribosomal subunit protein eS4, P62702",listed as a hit,[3],yes
"Small ribosomal subunit protein uS5, P25444",listed as a hit,[3],yes
"Syntaxin-1A, O35526",listed as a hit,Syntaxin-1B,yes
"L-lactate dehydrogenase A chain, P00338",listed as a hit,Tubulin alpha-1C chain,yes
"Tubulin alpha-1A chain, P68369",listed as a hit,Tubulin beta-2A chain,yes
"Small ribosomal subunit protein uS3, P23396",listed as a hit,[4],yes
"Small ribosomal subunit protein eS7, P62081",listed as a hit,[5],yes
"Small ribosomal subunit protein uS15, P62277",listed as a hit,[5],yes
"cAMP-dependent protein kinase catalytic subunit alpha, P05132",listed as a hit,[6],yes
"cAMP-dependent protein kinase type II-alpha regulatory subunit, P12367",listed as a hit,[7],yes
